# Results filed as inconclusive are left out. The source made the active and inactive calls.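 How the source made its calls, unless noted: active means normalized viability below 100% at a tested concentration; inactive means the rest.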
# Columns and labels:
# [1] = growth inhibition of DIPG glioma cells, dose response, cell-based, SU-DIPG-XVII, MIPE5.0, CellTiter-Glo, qHTS (AID 1347060; cut-off not given, nearly all actives have AC50 up to about 26 µM); conditions: SU-DIPG-XVII viability, CellTiter-Glo ATP luminescence
# [2] = growth inhibition of DIPG glioma cells, dose response, cell-based, SU-DIPG-XIII, MIPE5.0, CellTiter-Glo, qHTS (AID 1347064; cut-off not given, nearly all actives have AC50 up to about 23 µM); conditions: SU-DIPG-XIII viability, CellTiter-Glo ATP luminescence
# [3] = viability loss in pontine glioma line – cell-based, SU-DIPG-XXV, MIPE5.0, CellTiter-Glo, qHTS, dose response (AID 1347065; cut-off not given, nearly all actives have AC50 up to about 26 µM;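 further: cells exposed to compound for 48 hours before ATP readout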); conditions: CellTiter-Glo ATP luminescence
# [4] = JHH-DIPG-1 glioma cell viability, MIPE5.0 library, CellTiter-Glo luminescence, qHTS (AID 1347067; cut-off not given, nearly all actives have AC50 up to about 26 µM;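 further: cells exposed to compound for 48 hours before readout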); conditions: JHH-DIPG-1 glioma viability, CellTiter-Glo ATP luminescence
# [5] = SU-DIPG-XXV glioma cell viability, MIPE5.0 library, qHTS (AID 1347068; cut-off not given, nearly all actives have IC50 up to about 30 µM)
# [6] = sensitizers of A549 cells to miR-34 induction, primary screen, imaging, A549 dox-inducible miR-34, nuclei and caspase counts (AID 1347080;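 active means compounds whose cell count with miR-34 switched on is under 0.7 times the count with it off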); conditions: A549 miR-34 inducible, Hoechst nuclei count, 48 h
# [7] = survival rescue of mitochondrial mutant cells in low glucose, primary screen, MELAS cybrids, Rieske KO mouse fibroblasts, CellTiter-Glo (AID 1508586;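 active means mean z-score across replicates of 1.96 or higher in either the MELAS or the Rieske mutant cell line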;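 further: z relative to plate mean and SD of compound and empty wells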)
# [8] = ovarian cancer cell viability with rucaparib, profiling panel, oncology-focused library, rucaparib conditional (AID 1508598); conditions: patient-derived ovarian cancer cells, CellTiter-Glo viability, 144 h, stronger effect = lower value
# [9] = LFS_MB_P medulloblastoma growth inhibition, cell-based, chromothripsis tumors, cisplatin or BGB combos (AID 1671449; in the data active means inhibition above about 80%;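 further: cells exposed for 96 hours; 0% = vehicle DMSO and 100% = killing by high DMSO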); conditions: LFS_MB_P medulloblastoma cells
# [10] = HDN33 neuroblastoma growth inhibition, cell-based, chromothripsis tumors, cisplatin or BGB combos (AID 1671450; in the data active means inhibition above about 80%;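 further: cells exposed to compound for four days; 0% = vehicle DMSO and 100% = cell killing by high DMSO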); conditions: HDN33 neuroblastoma cells, stronger effect = higher value
# [11] = ICB984 medulloblastoma cell growth inhibition, synergistic combos for chromothripsis tumors, cisplatin or BGB combos (AID 1671451; call rule not given here;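 further: cells exposed for 96 hours before readout; 0% = vehicle DMSO and 100% = killing by high DMSO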); conditions: ICB984 medulloblastoma cells, drug combinations, stronger effect = higher value
# [12] = LFS_MB_1R medulloblastoma cell growth inhibition, synergistic combos for chromothripsis tumors, cisplatin or BGB combos (AID 1671452; in the data active means inhibition above about 80%;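 further: cells exposed for 96 hours before readout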); conditions: LFS_MB_1R medulloblastoma cells, stronger effect = higher value
# [13] = HTB85 osteosarcoma cell growth inhibition, synergistic combos for chromothripsis tumors, BGB or cisplatin IC20 combos (AID 1671453; in the data active means inhibition above about 80%;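 further: cells exposed for 96 hours before readout; 0% = vehicle DMSO and 100% = high DMSO killing control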); conditions: HTB85 osteosarcoma cells, drug combinations, stronger effect = higher value
# [14] = CRL2098 osteosarcoma cell growth inhibition, synergistic combos for chromothripsis tumors, BGB or cisplatin IC20 combos (AID 1671454; in the data active means inhibition above about 80%;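 further: cells exposed for 96 h before readout; 0% = vehicle DMSO and 100% = killing by high DMSO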); conditions: CRL2098 osteosarcoma cells, drug combinations, stronger effect = higher value
# [15] = HD-MB03 medulloblastoma cell growth inhibition, synergistic combos for chromothripsis tumors, BGB or cisplatin IC20 combos (AID 1671455; in the data active means inhibition above about 83%;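 further: 0% = vehicle DMSO and 100% = high DMSO as cytotoxic control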); conditions: HD-MB03 medulloblastoma cells, stronger effect = higher value
# [16] = UWB1.289 ovarian carcinoma cell growth inhibition, synergistic combos for chromothripsis tumors, BGB or cisplatin combos (AID 1671456; in the data active means inhibition above about 80%;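 further: cells exposed to compound for four days; 0% = vehicle DMSO and 100% = killing by high DMSO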); conditions: UWB1.289 ovarian carcinoma cells, stronger effect = higher value
# [17] = MDA-MB-436 breast carcinoma cell growth inhibition, synergistic combos for chromothripsis tumors, BGB or cisplatin combos (AID 1671458; call rule not given here;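 further: cells exposed for 96 hours; 0% = vehicle DMSO and 100% = killing by high DMSO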); conditions: MDA-MB-436 breast carcinoma growth inhibition, drug combinations, stronger effect = higher value
# [18] = growth inhibition of BT084 medulloblastoma cells, cell-based, ICGC_MB145, cisplatin and BGB IC40 combos (AID 1671461; in the data active means inhibition above about 80%;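 further: cells exposed to drugs for 96 hours; 0% = vehicle DMSO and 100% = high DMSO full killing control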); conditions: drug combinations, stronger effect = higher value
# [19] = growth inhibition of RCMB18 medulloblastoma cells, cell-based, cisplatin and BGB IC40 combos (AID 1671462; in the data active means inhibition above about 80%;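 further: cells exposed to compound for four days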); conditions: stronger effect = higher value
# [20] = growth inhibition of CRL1545 osteosarcoma cells, cell-based, cisplatin and BGB IC20 combos (AID 1671464; in the data active means inhibition above about 80%;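 further: cells exposed to compound for 96 hours before readout; 0% = vehicle DMSO and 100% = high DMSO killing control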); conditions: at 0.5 µM, stronger effect = higher value
# [21] = measured here: combination with BGB IC40, at 0.05 µM
# [22] = measured here: combination with cisplatin, at 0.5 µM
structure (smiles),measurement,setting,value
COc1cc(Nc2nc3ccccc3nc2NS(=O)(=O)c2ccc(NC(=O)c3ccc(C)c(OC)c3)cc2)cc(OC)c1,outcome,[1],inactive
same,outcome,[2],inactive
same,outcome,[3],inactive
same,outcome,[4],inactive
same,outcome,[5],inactive
same,fold change,"[6]; stronger effect = lower value, cell number ratio, induced over uninduced",0.923 (inactive)
same,fold change,[6]; measured here: relative caspase fold change +Dox/-Dox,1.03
same,cell count,"[6]; measured here: total cells with miR-34 induction, stronger effect = lower value",7550
same,cell count,[6]; measured here: total cells without miR-34 induction,8180
same,z-score,"[7]; MELAS cybrid survival, CellTiter-Glo 48 h, stronger effect = higher value",-0.401 (inactive)
same,z-score,"[7]; Rieske KO mouse fibroblast survival, CellTiter-Glo 72 h",0.479
same,viability,"[8]; at 0.000305 µM, OCI-C5x cells, with rucaparib 10 µM, 100% = cells with rucaparib alone",98.9% (active)
same,viability,"[8]; at 0.000305 µM, OCI-C5x cells, without rucaparib",109% (inactive)
same,viability,"[8]; at 0.000305 µM, OCI-P5x cells, with rucaparib 20 µM, 100% = cells with rucaparib alone",91.1% (active)
same,viability,"[8]; at 0.000305 µM, OCI-P5x cells, without rucaparib",95.8% (active)
same,viability,"[8]; at 0.00122 µM, OCI-C5x cells, with rucaparib 10 µM, 100% = cells with rucaparib alone",114% (inactive)
same,viability,"[8]; at 0.00122 µM, OCI-C5x cells, without rucaparib",112% (inactive)
same,viability,"[8]; at 0.00122 µM, OCI-P5x cells, with rucaparib 20 µM, 100% = cells with rucaparib alone",104% (inactive)
same,viability,"[8]; at 0.00122 µM, OCI-P5x cells, without rucaparib",98.9% (active)
same,viability,"[8]; at 0.00488 µM, OCI-C5x cells, with rucaparib 10 µM, 100% = cells with rucaparib alone",110% (inactive)
same,viability,"[8]; at 0.00488 µM, OCI-C5x cells, without rucaparib",112% (inactive)
same,viability,"[8]; at 0.00488 µM, OCI-P5x cells, with rucaparib 20 µM, 100% = cells with rucaparib alone",103% (inactive)
same,viability,"[8]; at 0.00488 µM, OCI-P5x cells, without rucaparib",101% (inactive)
same,viability,"[8]; at 0.0195 µM, OCI-C5x cells, with rucaparib 10 µM, 100% = cells with rucaparib alone",106% (inactive)
same,viability,"[8]; at 0.0195 µM, OCI-C5x cells, without rucaparib",109% (inactive)
same,viability,"[8]; at 0.0195 µM, OCI-P5x cells, with rucaparib 20 µM, 100% = cells with rucaparib alone",101% (inactive)
same,viability,"[8]; at 0.0195 µM, OCI-P5x cells, without rucaparib",107% (inactive)
same,viability,"[8]; at 0.0781 µM, OCI-C5x cells, with rucaparib 10 µM, 100% = cells with rucaparib alone",118% (inactive)
same,viability,"[8]; at 0.0781 µM, OCI-C5x cells, without rucaparib",114% (inactive)
same,viability,"[8]; at 0.0781 µM, OCI-P5x cells, with rucaparib 20 µM, 100% = cells with rucaparib alone",109% (inactive)
same,viability,"[8]; at 0.0781 µM, OCI-P5x cells, without rucaparib",108% (inactive)
same,viability,"[8]; at 0.313 µM, OCI-C5x cells, with rucaparib 10 µM, 100% = cells with rucaparib alone",108% (inactive)
same,viability,"[8]; at 0.313 µM, OCI-C5x cells, without rucaparib",116% (inactive)
same,viability,"[8]; at 0.313 µM, OCI-P5x cells, with rucaparib 20 µM, 100% = cells with rucaparib alone",107% (inactive)
same,viability,"[8]; at 0.313 µM, OCI-P5x cells, without rucaparib",104% (inactive)
same,viability,"[8]; at 1.25 µM, OCI-C5x cells, with rucaparib 10 µM, 100% = cells with rucaparib alone",106% (inactive)
same,viability,"[8]; at 1.25 µM, OCI-C5x cells, without rucaparib",120% (inactive)
same,viability,"[8]; at 1.25 µM, OCI-P5x cells, with rucaparib 20 µM, 100% = cells with rucaparib alone",90.5% (active)
same,viability,"[8]; at 1.25 µM, OCI-P5x cells, without rucaparib",108% (inactive)
same,viability,"[8]; at 5 µM, OCI-C5x cells, with rucaparib 10 µM, 100% = cells with rucaparib alone",111% (inactive)
same,viability,"[8]; at 5 µM, OCI-C5x cells, without rucaparib",121% (inactive)
same,viability,"[8]; at 5 µM, OCI-P5x cells, with rucaparib 20 µM, 100% = cells with rucaparib alone",92.1% (active)
same,viability,"[8]; at 5 µM, OCI-P5x cells, without rucaparib",111% (inactive)
NC1CCC(N[C@@H]2C[C@H]2c2ccccc2)CC1 (stereo partly drawn),outcome,[1],inactive
same,outcome,[2],inactive
same,outcome,[3],inactive
same,outcome,[4],inactive
same,outcome,[5],inactive
same,inhibition,"[9]; at 0.5 µM, stronger effect = higher value",20.5% (inactive)
same,inhibition,"[9]; measured here: combination with BGB IC20, at 0.005 µM",-7.63%
same,inhibition,"[9]; measured here: combination with BGB IC40, at 0.005 µM",-36.6%
same,inhibition,[9]; [21],-4.73%
same,inhibition,"[9]; measured here: combination with cisplatin, at 0.5 µM, stronger effect = higher value",61.5%
same,inhibition,"[9]; measured here: combination with cisplatin, at 5 µM, stronger effect = higher value",-33.8%
same,inhibition,"[10]; BGB combo, at 5 µM",-29.3%
same,inhibition,[10]; at 0.5 µM,-3.39% (inactive)
same,inhibition,"[10]; cisplatin combo, at 5 µM",-5%
same,inhibition,"[10]; measured here: with BGB IC20 combination, at 0.5 µM",-15.4%
same,inhibition,"[10]; measured here: with cisplatin IC20 combination, at 0.5 µM",-4.58%
same,inhibition,"[10]; single agent, at 5 µM",-15%
same,inhibition,"[11]; BGB IC20 combo, at 0.005 µM",1.45%
same,inhibition,"[11]; BGB IC40 combo, at 0.005 µM",-40%
same,inhibition,"[11]; BGB IC40 combo, at 0.05 µM",-44.5%
same,inhibition,[11]; at 0.5 µM,-31.6% (inactive)
same,inhibition,"[11]; cisplatin combo, at 0.05 µM",-50.3%
same,inhibition,"[11]; cisplatin combo, at 0.5 µM",-54.9%
same,inhibition,"[11]; cisplatin combo, at 5 µM",-29.9%
same,inhibition,"[11]; measured here: 5 uM single agent, at 5 µM",-0.182%
same,inhibition,[12]; at 0.5 µM,-25.6% (inactive)
same,inhibition,[12]; [21],-43.6%
same,inhibition,[12]; [22],-41.7%
same,inhibition,"[12]; measured here: combination with cisplatin, at 5 µM",-14.7%
same,inhibition,[13]; at 0.5 µM,0.26% (inactive)
same,inhibition,"[13]; measured here: with BGB IC20, at 0.5 µM",13%
same,inhibition,"[13]; measured here: with BGB IC20, at 5 µM",4.36%
same,inhibition,"[13]; measured here: with cisplatin IC20, at 0.5 µM",-8.09%
same,inhibition,"[13]; measured here: with cisplatin IC20, at 5 µM",0.769%
same,inhibition,"[13]; single agent, at 5 µM",26.6%
same,inhibition,[14]; at 0.5 µM,-30% (inactive)
same,inhibition,"[14]; measured here: combination with BGB at IC20, at 0.5 µM",8.8%
same,inhibition,"[14]; measured here: combination with cisplatin at IC20, at 0.5 µM",-54.3%
same,inhibition,[15]; at 0.5 µM,-7.1% (inactive)
same,inhibition,"[15]; measured here: combo with BGB at IC20, at 0.5 µM",-21.2%
same,inhibition,"[15]; measured here: combo with cisplatin at IC20, at 0.5 µM",17.1%
same,inhibition,[16]; at 0.5 µM,-1.76% (inactive)
same,inhibition,"[16]; measured here: inhibition with BGB combination, at 0.05 µM",-8.52%
same,inhibition,"[16]; measured here: inhibition with cisplatin combination, at 0.05 µM",-20.9%
same,inhibition,[17]; at 0.5 µM,-9.19% (inactive)
same,inhibition,"[17]; measured here: BGB combination, at 0.5 µM",-1.28%
same,inhibition,"[17]; measured here: BGB combination, at 5 µM",-16.2%
same,inhibition,"[17]; measured here: cisplatin combination, at 0.5 µM",-20.5%
same,inhibition,"[17]; measured here: cisplatin combination, at 5 µM",-12.9%
same,inhibition,[18]; at 0.5 µM,-8.52% (inactive)
same,inhibition,"[18]; cisplatin combination, at 0.5 µM",-9.89%
same,inhibition,"[18]; cisplatin combination, at 5 µM",-5.53%
same,inhibition,"[18]; measured here: BGB IC40 combination 0.05 uM, at 0.05 µM",65.9%
same,inhibition,"[18]; single agent, at 5 µM",3.43%
same,inhibition,[19]; at 0.5 µM,-11.5% (inactive)
same,inhibition,"[19]; cisplatin combo, at 5 µM",-6.41%
same,inhibition,"[19]; measured here: BGB IC40 combination, at 0.05 µM",-13.6%
same,inhibition,[19]; [22],-9.08%
same,inhibition,"[19]; single agent, at 5 µM",-32.3%
same,inhibition,[20],-40.7% (inactive)

# Source: PubChem BioAssay
